POLB inh: blocks human DNA polymerase beta activity; Pol beta primer extension/strand displacement, fluorescence kinetic; AID 485314; Potency, µM (top dose mostly 114 µM), without a hit: at the highest dose activity change, negative = inhibition, actives largely listed as inhibitors; 1.3% of 340,000 active; P06746; also: % is scaled to controls: 0 for no effect and ±100 for the full control effect
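Pol beta (10 nM) was preincubated with compound for 15 min at room temperature. The reaction was then started with 50 nM substrate and read immediately and after a further 10 min at room temperature.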
GCN5L2 inh: blocks human GCN5L2 histone acetyltransferase | AID 504327 | Potency, µM (titrated, usually from 58.9 µM), without a hit: at the top dose activity change, negative = inhibition, hits mostly inhibitors | 0.21% of 390,000 active | GCN5L2 HAT assay, ThioGlo1 CoA-SH fluorescence | Q92830; also: % is scaled to controls: 0 for no effect and ±100 for the full control effect
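GCN5L2 (20nM final) in 50mM HEPES, 0.1mM EDTA pH 7.5, 0.01% Tween-20 was preincubated 15 min at room temperature with compound, then given ThioGlo1 (50uM), H3(1-25) peptide (75uM) and acetyl-CoA (70uM); CoA-thiol fluorescence (Ex340/Em540) was read at 0 and 20 min.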
Pol iota inh: DNA polymerase iota (human) inhibition. Q9UNA4. Pol iota fluorescent replication assay, 10 min. Potency, µM (top dose mostly 115 µM), for inactives: at the highest dose activity, negative = inhibition, hits mostly inhibitors. 1% of 390,000 active. AID 588590
Target sequence (Q9UNA4 whole entry, looked up): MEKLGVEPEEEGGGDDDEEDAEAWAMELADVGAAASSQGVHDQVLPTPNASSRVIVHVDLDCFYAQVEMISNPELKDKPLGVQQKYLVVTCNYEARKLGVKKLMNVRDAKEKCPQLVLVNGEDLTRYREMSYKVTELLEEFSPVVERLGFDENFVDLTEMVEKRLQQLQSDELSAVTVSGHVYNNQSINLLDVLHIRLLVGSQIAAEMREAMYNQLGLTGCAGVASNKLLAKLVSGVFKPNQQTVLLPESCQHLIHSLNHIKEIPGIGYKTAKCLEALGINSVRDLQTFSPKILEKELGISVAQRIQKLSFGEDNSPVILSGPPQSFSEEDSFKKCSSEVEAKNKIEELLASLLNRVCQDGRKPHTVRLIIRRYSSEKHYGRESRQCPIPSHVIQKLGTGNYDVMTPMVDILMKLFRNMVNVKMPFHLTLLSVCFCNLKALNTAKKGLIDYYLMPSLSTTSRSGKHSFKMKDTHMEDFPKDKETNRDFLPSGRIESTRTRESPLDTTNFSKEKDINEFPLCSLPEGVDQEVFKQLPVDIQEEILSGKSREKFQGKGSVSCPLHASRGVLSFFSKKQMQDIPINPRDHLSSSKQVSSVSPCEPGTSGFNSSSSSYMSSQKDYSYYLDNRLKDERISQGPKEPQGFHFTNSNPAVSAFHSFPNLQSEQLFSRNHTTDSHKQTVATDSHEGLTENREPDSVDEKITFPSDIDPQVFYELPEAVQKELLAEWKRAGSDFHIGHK
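Pol iota at 10 nM preincubated 15 min with compounds at room temperature; reaction started with fluorescent substrate, 50 nM final. Fluorescence read kinetically at 0 and 10 min; buffer-only wells as negative control.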
Pol eta inh-1: DNA polymerase eta (human) inhibition; Q9Y253; recombinant Pol eta, fluorescent DNA replication assay; Potency, µM (doses to about 114 µM), inactives show at the highest dose activity change, negative = inhibition, hits mostly inhibitors; 1.2% of 390,000 active; AID 588591; also: % is scaled to controls: 0 for no effect and ±100 for the full control effect
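Pol eta at 10 nM preincubated with compounds 15 min at room temperature; reaction started with fluorescent substrate (50 nM final) and read kinetically at 0 and 10 min.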
Pol kappa inh-1: inhibitors of human DNA polymerase kappa; Q9UBT6; purified Pol kappa, fluorescent DNA synthesis assay, 10 min; Potency, µM (top dose mostly 107 µM), for the others: top-dose activity, negative = inhibition, hits mostly inhibitors; 0.53% of 400,000 active; AID 588579; also: % is scaled to controls: 0 for no effect and ±100 for the full control effect
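Activity was followed as the change in fluorescence between reads at 0 and 10 min after starting the reaction with 50 nM substrate. Beforehand, 10 nM polymerase had been preincubated with compound for 15 min at room temperature.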
GLS inh: glutaminase GLS (human) inhibition; O94925; GLS enzymatic activity, qHTS titration; Potency, µM (doses to about 45.5 µM), inactives show at the top dose activity change, negative = inhibition, usual class: inhibitors; 0.21% of 410,000 active; also: % is scaled to controls: 0 for no effect and ±100 for the full control effect
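Human kidney-isoform GLS in 45 mM KH2PO4 pH 8.2, 0.02% Tween-20, with compound, started with 1mM L-Glutamine (added stock). Glutamate oxidase/HRP/Amplex red coupled fluorescence read at start and after 30 min at RT.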
TbPGK inh: TbPGK inhibition, hit validation; shares compounds with Pol kappa inh-1; TbPGK coupled GAPDH assay, Kinase-Glo luminescence; Potency, µM (titrated, usually from 57.5 µM), for the others: at the highest dose activity change, negative = inhibition, most hits filed as inhibitors; 79% of 500 active; AID 686980; also: % is scaled to controls: 0 for no effect and ±100 for the full control effect; nearly all actives have a fitted effect of over 65% in size
POLI cherry-pick: Human Pol iota inhibitor confirmatory assay; shares compounds with Pol kappa inh-1; Pol iota primer extension, TAMRA/BHQ fluorescence; Potency, µM, usual class: inhibitors; 77% of 1,500 active
Pol kappa inh-2: confirmation of human DNA polymerase kappa inhibitors; shares compounds with Pol eta inh-1; purified Pol-kappa, fluorescent strand-displacement substrate; Potency, µM, most hits filed as inhibitors; 76% of 920 active; AID 720501
Pol eta inh-2: Pol eta (human) inhibition, cherry-pick confirmation; Potency, µM, actives largely listed as inhibitors; shares compounds with Pol eta inh-1; 64% of 2,600 active; Pol eta primer extension, TAMRA/BHQ fluorescence, 10 min
Active calls of the source: *; ? = inconclusive; nt = no result given; ! = not confirmed by another sample; [ ] = dose if it differs, or a comment. Rows were chosen to be rich in hits. Some 2.4% of all compounds tested hit in one or more screens of this group. Calls follow the shape of the dose curve; as a rule, active = well fitted curve in the direction sought with a large enough effect; inconclusive = small, poorly fitted or top-dose-only effect, or another doubt; inactive = no such curve, though single readings can be large; an effect the other way counts as inactive or inconclusive. Potency is read from the fitted curve at half-maximal effect.

SMILES	POLB inh	GCN5L2 inh	Pol iota inh	Pol eta inh-1	Pol kappa inh-1	GLS inh	POLI cherry-pick	Pol kappa inh-2	Pol eta inh-2	others
O=C(NC1CC(=O)N(c2ccc(F)cc2)C1)C(c1ccccc1)c1ccccc1 (stereo not given)	0.9%	-5.6%	45.7%	-21.4%	-0.5%[60.1 µM]	2.2%	nt	nt	nt
O=C(O)C1CC=CCC1C(=O)Nc1ccc(F)c(F)c1 (stereo not given)	59.3%	0.4%	9.6%	3.3%	-11.9%	4.8%	nt	nt	nt
COc1ccc(Cc2nc3ccccc3n2CC(=O)N/N=C/c2ccc(C)cc2O)cc1OC	7.94µM*	-22.6%	20µM*	?	?	-0.5%	9.47*	29.9*	67.5*
Cc1ccc(NC(=O)CN2C(=O)S/C(=C\c3cc(Cl)c(OCC(=O)O)c(Cl)c3)C2=O)cc1	39.8µM*	-13.4%	?	25.1µM*	-14.1%	?	42.3*	nt	47.8*	TbPGK inh=5.8µM*
CCOCCCNC(=O)c1cc2c(-c3ccc(Cl)cc3)nn(C)c2s1	3.8%	-8.9%	6.5%	-8.9%	-8.8%	0.9%	nt	nt	nt
COc1ccc2oc(C(=O)OCC(=O)NCCc3ccccc3)c(C)c2c1	nt	1.7%	-14.5%	-13.3%	-14.9%	-2.9%	nt	nt	nt
CCOc1cc(/C=C2\C(=O)NN(c3ccccc3)C2=O)cc([N+](=O)[O-])c1O	20µM*	-7.8%	11.2µM*	15.8µM*	44.7µM*	?	?	nt	30.1*
O=C(/C=C/c1ccco1)NC(=S)Nc1ccc(C(=O)O)cc1	11.2µM*	-4.3%	?	7.08µM*	25.1µM*	-4.5%	9.47*	nt	5.36*
COc1ccccc1N(CC(=O)NCc1ccco1)S(=O)(=O)c1ccc(C)cc1	11.2µM*	-25.1%	5.62µM*	10µM*	31.6µM*	30.3%	21.2*	10.6*	26.9*	TbPGK inh=16.3µM*
NC(=O)C1=CN(C2OC(COP(=O)(O)OP(=O)(O)OC[C@H]3O[C@@H](n4cnc5c(N)ncnc54)[C@H](OP(=O)(O)O)[C@@H]3O)C(O)C2O)C=CC1 (stereo not given in full)	nt	-19.1%	nt	nt	-10.2%[60.1 µM]	nt	nt	nt	nt
N#Cc1c(SCC(=O)Nc2nccs2)sc2c(O)cc(=O)[nH]c12	8.91µM*	?	12.6µM*	14.1µM*	44.7µM*	0.7%	47.4*	16.8*	30.1*
O=c1c(-c2ccc(Cl)cc2)nc2cnc(N3CCNCC3)nc2n1CCc1ccccc1	nt	-26.7%	nt	nt	-3.4%[60.1 µM]	nt	nt	nt	nt
COc1cc(-c2ccc(Nc3ccccc3C(=O)O)c(OC)c2)ccc1Nc1ccccc1C(=O)O	?	-4.2%	7.94µM*	10µM*	31.6µM*	?	67*	18.9*	30.1*
CCOC(=O)CN1C(=O)S/C(=C\c2ccc(-c3ccc(C(=O)O)c(Cl)c3)o2)C1=O	?	?	20µM*	10µM*	39.8µM*	?	?	16.8*	30.1*
Cc1ccccc1NC(=O)CN1C(=O)S/C(=C\c2cccn2-c2cccc(C(=O)O)c2)C1=O	-86.7%	-4.3%	?	3.55µM*	25.1µM*	?	42.3*	nt	47.8*
O=C(CS(=O)c1ccc(C(F)(F)F)cc1[N+](=O)[O-])Oc1ccccc1 (stereo not given)	-14.6%	-16.3%	?	-1.8%	-17.9%	-13.7%	nt	nt	nt
COc1ccc(-c2cc(C(=O)O)c3ccccc3n2)c(OC)c1	?	-2.5%	-15.4%	?	-12.0%	1.7%	nt	nt	nt
N#Cc1c(SCC(=O)Nc2nc3ccc(Br)cc3s2)sc2c(O)cc(=O)[nH]c12	35.5µM*	?	6.31µM*	11.2µM*	31.6µM*	2.4%	67*	8.44*	15.1*
CCOC(=O)c1sc2nc3c(SCC(=O)O)cc(C(=O)c4cc(F)ccc4O)cn3c(=O)c2c1C	10µM*	-25.5%	?	20µM*	50.1µM*	15.5%	18.9*	nt	26.9*
Cc1ccc(C2=NC(=O)/C(=C/c3cc(O)c(O)c(Br)c3)S2)cc1	1.58µM*	?	1.26µM*	0.794µM*	1.78µM*	7.2%	16.8*	5.32*	3.79*
O=C(Nc1nc2ccc(S(=O)(=O)N3CCCC3)cc2s1)c1ccc(F)cc1	3.9%	-5.4%	-22.2%	-0.4%	-22.8%	0.2%	nt	nt	nt
O=C(c1cc2c(s1)CCCC2)N1CCN(Cc2ccc3c(c2)OCO3)CC1	9.1%	-7.7%	?	-16.6%	-2.2%	-4.2%	nt	nt	nt
CCn1c(SCC(=O)c2ccc(O)c(O)c2)nnc1-c1ccccc1	?	-8.1%	?	?	?	25.4%	nt	nt	nt
NC(=O)c1ccsc1NC(=O)COC(=O)CNC(=O)c1ccc(Cl)cc1	nt	-0.7%	-19.9%	-13.0%	-23.0%	-6.9%	nt	nt	nt
COc1cc(/C=C2\SC(=O)N(Cc3ccc(F)cc3)C2=O)cc([N+](=O)[O-])c1O	0.0%	-0.8%	-9.9%	50.1µM*	5.3%	2.4%	84.4*	26.7*	75.7*
SMILES	POLB inh	GCN5L2 inh	Pol iota inh	Pol eta inh-1	Pol kappa inh-1	GLS inh	POLI cherry-pick	Pol kappa inh-2	Pol eta inh-2	others
COc1cc(/C=C2\C(=O)NN(c3ccccc3)C2=O)cc([N+](=O)[O-])c1O	12.6µM*	-13.6%	12.6µM*	12.6µM*	?	-10.4%	37.7*	nt	26.9*
CN(C)c1ccc2nc3c(=O)[nH]c(=O)nc-3n(CC(O)C(O)C(O)CO)c2c1 (stereo not given)	25.1µM*	-11.9%	28.2µM*	?	?	-12.3%	23.8*	?	37.9*
COc1ccc(C(CC(=O)N2CCCC2)c2c(OC)cc(OC)c3c(-c4ccccc4)cc(=O)oc23)cc1 (stereo not given)	35.5µM*	-12.2%	70.8µM*	?	79.4µM*	?	33.6*	nt	75.7*
OCC(O)COc1ccc(Cl)cc1 (stereo not given)	nt	nt	nt	nt	nt	-6.6%	nt	nt	nt
COc1ccccc1CNC(=O)COC(=O)c1cc(-c2ccco2)nc2ccccc12	5.01µM*	-28.8%	7.08µM*	14.1µM*	22.4µM*	?	21.2*	15*	23.9*
O=C(Nc1sc2c(c1C(=O)NCc1ccco1)CCCC2)c1cc(=O)c2cc(Cl)ccc2o1	31.6%	-0.1%	9.2%	-2.2%	0.1%	12.6%	nt	nt	nt
COc1ccccc1C(=O)Nc1ccc(S(=O)(=O)N2CCc3ccccc32)cc1	4.9%	-8.9%	-2.3%	1.7%	-4.3%	3.2%	nt	nt	nt

Bioassay records: PubChem, National Center for Advancing Translational Sciences (NCATS)
